TRHR enhancer-1 = qHTS for Small Molecule Agonists and Allosteric Enhancers of Human TRH Receptor: Primary Screen for Enhancers | Thyrotropin-releasing hormone receptor (Homo sapiens), P34981 | AID 493056, 2011 | enhancement, % at 2 µM | hit rate 0.66% among 360,000 | TRHR cells, fluo-8 calcium fluorescence, EC20 TRH enhancement; in the data active = enhancement above about 30%; note: 0% is about no effect
Target sequence (P34981 whole entry, looked up): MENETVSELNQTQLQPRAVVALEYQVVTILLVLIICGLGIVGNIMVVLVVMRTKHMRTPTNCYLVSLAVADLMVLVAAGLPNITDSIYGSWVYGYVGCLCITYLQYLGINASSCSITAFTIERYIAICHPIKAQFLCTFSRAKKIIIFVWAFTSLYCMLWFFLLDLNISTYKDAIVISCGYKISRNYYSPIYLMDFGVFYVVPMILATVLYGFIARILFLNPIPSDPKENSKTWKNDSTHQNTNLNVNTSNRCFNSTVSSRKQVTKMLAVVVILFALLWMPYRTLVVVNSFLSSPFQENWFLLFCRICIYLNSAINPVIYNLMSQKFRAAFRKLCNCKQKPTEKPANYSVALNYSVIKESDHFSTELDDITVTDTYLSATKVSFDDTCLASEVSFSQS
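TRHR-expressing cells loaded with fluo-8 calcium dye were read kinetically (ex 480/em 530) during compound addition, then stimulated with an EC20 of TRH (10 nM final). Enhancement of the Gq-mediated intracellular calcium response was scored.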
D1 antag = Antagonist of Human D 1 Dopamine Receptor: qHTS; HEK293 TREx D1 cells, calcium flux, dopamine EC80; stronger effect = lower value; activity change, negative = inhibition, % at 10 µM; AID 504652, 2011; hit rate 3.2% among 360,000; in the data active = activity change below about -30%; note: % is set by controls: 0 for no effect and ±100 for the full control effect
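Inducible Hek293 Trex D1 cells (tetracycline, overnight, 30 C). Calcium dye 30–90 min RT. Antagonist mode: EC80 dopamine added after 180 s compound read.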
D1 potentiator = Potentiators of Human D1 Dopamine Receptor: qHTS. D(1A) dopamine receptor (Homo sapiens), P21728. HEK293 TREx D1 cells, calcium flux, dopamine EC20 potentiation. potentiation, % at 10 µM. hit rate 0.036% among 360,000; in the data active = potentiation above about 30%; note: 0% is about no effect
D1 agonist = Allosteric Agonists of the Human D1 Dopamine Receptor: qHTS. D(1A) dopamine receptor (Homo sapiens), P21728. HEK293 T-REx D1 cells, calcium flux, agonist mode. activation, % at 2 µM. hit rate 1% among 360,000; in the data active = activation above about 30%; note: 0% is about no effect
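Agonism was scored from calcium flux recorded over 180 s (1 read/s) after pintool compound addition, following a 10-cycle baseline. Cells were inducible force-coupled HEK293 TREx D1, plated overnight at 30 C and loaded with no-wash calcium dye.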
TRHR agonist-1 = qHTS for Small Molecule Agonists and Allosteric Enhancers of Human TRH Receptor: Primary Screen for Agonists. activation, % at 2 µM. Thyrotropin-releasing hormone receptor (Homo sapiens), P34981. AID 493084, 2011. TRHR cells, calcium flux fluo-8, FDSS agonist mode. hit rate 0.18% among 360,000; in the data active = activation above about 30%; note: 0% is about no effect
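Fluo-8-loaded TRHR cells; 10 s baseline, compound added, kinetic Ca2+ fluorescence read 1/s, agonist mode.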
Glioma ERSR ind = qHTS for Inducers of the Endoplasmic Reticulum Stress Response (ERSR) in Human Glioma: qHTS | U87-MG GRP78 promoter luciferase reporter, 16 h | Potency, µM, for the others: top-dose activation, usual class: activators | hit rate 0.02% among 420,000; note: potency is the fitted concentration of half-maximal effect; series mostly up to about 76 µM; % of control where 0% means no effect; nearly all actives have a fitted effect of over 35% in size
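ERSR induction read as luciferase luminescence (Bright-Glo, 10 min at room temperature) in stably transfected human U87-MG glioma cells exposed to compounds for 16 h, using GRP78 as sensor.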
TRHR enhancer-2 = qHTS for Small Molecule Agonists and Allosteric Enhancers of Human TRH Receptor: Confirmation Screen for Enhancers; shares compounds with TRHR enhancer-1; TRH receptor cell assay, enhancer confirmation qHTS; activity change, negative = inhibition, % at 46.1 µM; 970 tested, under 10 active;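 note: compound effect scored on response to added TRH at EC20 of 10 nM; 0% is about no effect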
TRHR agonist-2 = qHTS for Small Molecule Agonists and Allosteric Enhancers of Human TRH Receptor: Confirmation Screen for Agonists; shares compounds with TRHR enhancer-1; TRHR-expressing cells, agonist activation read-out; Potency, µM (highest dose often 46.1 µM), for the others: at the highest dose activation, most hits filed as activators; hit rate 8% among 970; note: potency is the fitted concentration of half-maximal effect; 0% is about no effect; nearly all actives have a fitted effect of over 75% in size
Starred values were filed as active, the others as inactive; ? = inconclusive; / = not tested or not shown; ! = a repeat was not active. Most compounds without a hit are left out; they make up all but 4% or so of the library. Unless noted, calls come from the whole dose curve; as a rule, active = well fitted curve in the direction sought with a large enough effect; inconclusive = small, poorly fitted or top-dose-only effect, or another doubt; inactive = no such curve, though single readings can be large; an effect the other way counts as inactive or inconclusive.

SMILES | TRHR enhancer-1 | D1 antag | D1 potentiator | D1 agonist | TRHR agonist-1 | Glioma ERSR ind | TRHR enhancer-2 | TRHR agonist-2
CCN(Cc1ccccc1)S(=O)(=O)c1ccc(C(=O)N(CCCN(C)C)c2nc3ccc(F)cc3s2)cc1 | -2 | -6 | -7 | 5 | 0 | -13% | / | /
Oc1c(C=C2N=c3ccccc3=N2)sc(=S)n1C1CCCCC1 | 41*! | 19 | -1 | 2 | 0 | -2% | -2 | -1%
CCC(=O)N1CCc2cc(Br)cc(S(=O)(=O)CCC(=O)Nc3ccc(C)c(F)c3)c21 | 3 | -5 | 0 | 0 | -1 | -3% | / | /
O=C1CC(c2ccccc2)Sc2nc3ccccc3n21 (configuration not stated) | 42* | -13 | -1 | 1 | -1 | -5% | -10 | 1%
CCN1C(=O)c2ccccc2S(=O)(=O)c2ccc(C(=O)NC(C)C)cc21 | 53* | -25 | -12 | 0 | 1 | 0% | -3 | 0%
O=C(O)c1ccc(NS(=O)(=O)c2ccc3c(c2)OCCO3)cc1 | 9 | -7 | / | 1 | 1 | -3% | / | /
O=C(O)c1ccc(CSc2nnc(-c3ccccc3Cl)n2-c2ccccc2)cc1 | 51* | -13 | 2 | -2 | 1 | -1% | -10 | 0%
CCn1nc(C(=O)Nc2ccc3c(c2)OCCO3)c2ccccc2c1=O | / | / | / | / | / | -2% | / | /
c1ccc2c(c1)ncn2CCCCOc1ccc2c(c1)CCC2 | 51* | -12 | 6 | 7 | -1 | 4% | -8 | -1%
Cc1ccc(OCC(=O)Nc2ccc(C(=O)OCc3cc(=O)n4ccsc4n3)cc2)cc1C | -2 | -7 | 0 | 2 | 0 | -4% | / | /
Cc1ccnc(N2CCN(c3cc(C)c(C#N)c4nc5ccccc5n34)CC2)c1 | / | / | / | / | / | 0% | / | /
Brc1cc2c(cc1CSc1ncccn1)OCO2 | 46* | -2 | -4 | 21 | 0 | 4% | -9 | 2%
COc1ccc(CCNC(=O)CSc2nc(C)nc3c2c(=O)n(C)c(=O)n3C)cc1OC | 45* | 4 | -1 | 5 | 0 | -6% | -3 | 1%
CCOC(=O)Cn1nc(C)cc1NC(=O)c1cc(OC)c(OC)c(OC)c1 | -3 | 0 | 2 | 1 | 0 | 7% | / | /
CCc1nn(CC(=O)N2CCC(C)CC2)c(=O)c2cccn12 | 6 | 3 | 1 | 0 | 1 | -4% | / | /
NS(=O)(=O)c1ccc(NC(=O)COC(=O)c2cn(-c3ccccc3)nc2-c2ccc(F)cc2)cc1 | 45* | 0 | -4 | 6 | 1 | 12% | -8 | ?
CCN(CC)c1ccc(C(=O)Nc2ccccc2)cc1[N+](=O)[O-] | -4 | / | -1 | -2 | -1 | 1% | / | /
OC(COc1ccccc1)CN1CCCCCC1 (configuration not stated) | 42* | 16 | -2 | -1 | 1 | -1% | ? | 1%
CCc1nc(Nc2ccncc2)c2oc3ccccc3c2n1 | 47* | 11 | 0 | 2 | 0 | -5% | -5 | -1%
Cc1c(NC(=O)C23CC4CC(CC(C)(C4)C2)C3)c(=O)n(-c2ccccc2)n1C | -13 | 14 | -9 | 3 | 0 | 2% | / | /
COc1nc(-c2ccccc2)ccc1-c1noc(-c2cccnc2)n1 | 46* | 5 | -1 | 17 | -2 | -2% | 13 | 7%
Cc1cccc(N(C(=O)c2snc(C(N)=O)c2N)C(C(=O)NC2CCCC2)c2ccncc2)c1 (configuration not stated) | 42* | -22 | -4 | 2 | 0 | 5% | -1 | 0%
COc1ccc2c(c1)cc(C(=O)N/N=C/c1c(O)c(C(=O)O)cc3ccccc13)n2C | -1 | 2 | -1 | 9 | 33* | -2% | ? | 18µM*
Cc1ccc(NC(=O)C23CCC(C)(C(=O)[C@H]2Br)C3(C)C)cc1 (some centres not stated) | 2 | 24 | -6 | 1 | -1 | -1% | / | /
Nc1c(C(=O)C2CC2)sc2nc(-c3ccccc3)cc(C(F)(F)F)c12 | 10 | 21 | -3 | 66* | 43* | 0% | 9 | 8.2µM*
SMILES | TRHR enhancer-1 | D1 antag | D1 potentiator | D1 agonist | TRHR agonist-1 | Glioma ERSR ind | TRHR enhancer-2 | TRHR agonist-2
Cc1cc([N+](=O)[O-])nn1CC(=O)Nc1ccc(F)cc1 | 14 | 4 | 0 | 2 | 1 | -4% | / | /
Cc1cn(Cc2ccccc2Cn2cc(C)c(=O)[nH]c2=O)c(=O)[nH]c1=O | -3 | 11 | -3 | 1 | 0 | -1% | / | /
COc1ccc2c(c1)CCC1(C)CC(=O)C=C21 (configuration not stated) | / | / | / | / | / | -3% | / | /
COc1cccc(C2c3[nH]c4ccccc4c3CCN2Cc2cnn(C)c2)c1 (configuration not stated) | 61* | -22 | -2 | 2 | 0 | -4% | 3 | ?
Cc1ccc(S(=O)(=O)NCC(=O)OCC(=O)N2CC(=O)Nc3ccccc32)cc1 | / | / | / | / | / | -4% | / | /
CC1CCCC(NC(=O)C2c3ccccc3C(=O)N2Cc2cccs2)C1C (configuration not stated) | 44* | 5 | -4 | 0 | 0 | -2% | -14 | 1%
O=C(CCCCl)Oc1ccc2cc(-c3ccc4ccccc4n3)c(=O)oc2c1 | 2 | -4 | -3 | 51* | 32* | 8% | 9 | ?
Cc1c(C(=O)N2CC(C(=O)N3CCCCC3)Oc3ccccc32)oc2ccccc12 (configuration not stated) | 8 | 2 | 4 | 2 | -1 | -4% | / | /
O=C(CCN1C(=O)C2CCCCC2C1=O)N1CCN(S(=O)(=O)c2ccccc2)CC1 (configuration not stated) | 41* | -14 | -4 | 1 | 0 | -4% | 4 | -1%
Cc1ccc(NC2CCCN(C(=O)c3ccc(C)c(N4CCNC4=O)c3)C2)cc1C (configuration not stated) | -3 | 8 | 2 | 3 | 0 | -1% | / | /
CN(C)c1ccc(C(C(=O)NCC2CCCO2)N(C(=O)c2snc(C(N)=O)c2N)c2ccc3c(c2)OCO3)cc1 (configuration not stated) | 53* | 8 | 8 | 4 | -1 | 0% | -4 | 0%
O=C(Nc1nnc(-c2ccco2)o1)c1ccc(N2C(=O)CCC2=O)cc1 | -4 | 5 | -3 | 4 | -1 | -4% | / | /

Screening data as filed in PubChem.
